The record followed here is PubChem BioAssay (EPA / NIEHS).

In general, AC50 refers to the concentration giving half of the maximal activity seen.

Assay [1] addresses mouse Cholecystokinin, CCK1 Receptor (CCKA), Cckar (gene 12425) (UniProt O08786). In words: NVS_GPCR_mCCKAPeripheral: NovaScreen (NVS) G Protein-Coupled Receptor Assay for mouse Cholecystokinin, CCK1 Receptor (CCKA) (AID 2283285). The procedure, abridged:
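Chemicals were first screened in duplicate at 25 uM, with those meeting threshold (e.g., 30% inhibition) retested in singleton concentration series to 50 uM maximum. Binding of radioligand to mouse pancreatic membranes was read after 2 h by filtration and scintillation counting.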

For assay [2], the target named is rat Adrenergic, Alpha 1, Non-selective Receptor (Adra1), Adra1a (gene 29412) (UniProt P43140). The assay can be described thus: NVS_GPCR_rAdra1_NonSelective: NovaScreen (NVS) G Protein-Coupled Receptor Assay for rat Adrenergic, Alpha 1, Non-selective Receptor (Adra1) (AID 2283289). The procedure, abridged: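 Chemicals first screened in duplicate at 25 uM, then actives tested in concentration series up to 50 uM. Binding measured as displacement of radioligand from rat forebrain membrane receptors, 1 h, filtration with scintillation readout; DMSO baseline.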

In assay [3] the target is human Opioid Receptor Mu (Opiate Mu), OPRM1 (gene 4988) (UniProt P35372). The assay can be described thus: NVS_GPCR_hOpiate_mu: NovaScreen (NVS) G Protein-Coupled Receptor Assay for human Opioid Receptor Mu (Opiate Mu) (AID 2283290).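 Note: hits lower bound tracer signal versus DMSO meaning displacement of the ligand.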 The procedure, abridged:
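Primary screen in duplicate at 25 uM, with actives followed in concentration series. CHO-derived receptor membranes, cell-free; bound radioligand read by scintillation counting after filtration at 2.5 h, decrease scored against DMSO.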

Assay [4] concerns the target mouse Cholecystokinin, CCK2 Receptor (CCKB), Cckbr (gene 12426) (UniProt P56481). The assay can be described thus: NVS_GPCR_mCKKBCentral: NovaScreen (NVS) G Protein-Coupled Receptor Assay for mouse Cholecystokinin, CCK2 Receptor (CCKB) (AID 2283293). The procedure, abridged:
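Mouse forebrain membrane preparation incubated 2 h with chemical and radioligand; bound radioactivity counted after filtration. Single-concentration duplicate screen at 25 uM, then concentration series to 50 uM max for hits, DMSO as baseline.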

In assay [5] the test system is rat Adrenergic, Alpha 1B Receptor (Adra1B), gene 24173. In words: NVS_GPCR_rAdra1B: NovaScreen (NVS) G Protein-Coupled Receptor Assay for rat Adrenergic, Alpha 1B Receptor (Adra1B) (AID 2283297). The procedure, abridged:
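Filter-binding radioligand competition on membranes from rat liver, read after 1 h by scintillation counting. Single-concentration duplicate screen at 25 uM, followed by concentration-response on actives, normalised to DMSO.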

Assay [6] addresses rat Gamma-Aminobutyric Acid Type B Receptor (GABBR), Gabbr1 (gene 81657) (UniProt Q9Z0U4). The assay can be described thus: NVS_GPCR_rGABBR: NovaScreen (NVS) G Protein-Coupled Receptor Assay for rat Gamma-Aminobutyric Acid Type B Receptor (GABBR) (AID 2283301). A digest of the protocol: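 Rat cortical membrane preparation, competitive radioligand binding for 1 h with filtration and scintillation readout. Actives from duplicate single-point 25 uM screening proceeded to concentration series with 50 uM top concentration.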

In assay [7] the test system is 5-hydroxytryptamine receptor 2C (pig). The assay can be described thus: NVS_GPCR_p5HT2C: NovaScreen (NVS) G Protein-Coupled Receptor Assay for pig Serotonin, 5-Hydroxytryptamine Receptor 2C (5HT2C) (AID 2283288). A digest of the protocol: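 Radioligand displacement on membranes from pig choroid plexus, detected by filter scintillation counting after 1 h. Tested first at a single 25 uM in duplicate, then in concentration-response for actives; DMSO served as baseline.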

For assay [8], the target named is human Thromboxane A2 Receptor (TXA2), TBXA2R (gene 6915) (UniProt P21731). The assay can be described thus: NVS_GPCR_hTXA2: NovaScreen (NVS) G Protein-Coupled Receptor Assay for human Thromboxane A2 Receptor (TXA2) (AID 2283282).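 Note: actives reduce bound radioligand signal relative to DMSO baseline.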 A digest of the protocol: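 Human platelet membranes tested for radioligand displacement by filtration and scintillation counting 1 h post-dose. Screened in duplicate at 25 uM; activity fitted as signal loss relative to DMSO.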

For assay [9], the target named is rat Serotonin, 5-Hydroxytryptamine Receptor 1 (5HT1), Non-Selective Binding, Htr1a (gene 24473) (UniProt P19327). The assay can be described thus: NVS_GPCR_r5HT1_NonSelective: NovaScreen (NVS) G Protein-Coupled Receptor Assay for rat Serotonin, 5-Hydroxytryptamine Receptor 1 (5HT1), Non-Selective Binding (AID 2283286). The procedure, abridged: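 Binding of a radioligand to rat cortex membranes is read by filtration and scintillation counting after 1 h. Compounds were screened at 25 uM in duplicate. Actives were then titrated to a top of 50 uM. DMSO is the baseline.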

The test system of assay [10] is rabbit Platelet Activating Factor Receptor (PAF), gene 100354046. The assay can be described thus: NVS_GPCR_rabPAF: NovaScreen (NVS) G Protein-Coupled Receptor Assay for rabbit Platelet Activating Factor Receptor (PAF) (AID 2283287). The procedure, abridged: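 Rabbit platelet membrane preparation; radioligand displacement read by filter-based scintillation counting 1 h after dosing, loss of signal versus DMSO. Primary screen in duplicate at 25 uM, actives followed up in concentration series.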

Assay [11] has as its target guinea pig Serotonin, 5-Hydroxytryptamine Receptor 4 (5HT4), HTR4 (gene 100135548) (UniProt O70528). The assay can be described thus: NVS_GPCR_g5HT4: NovaScreen (NVS) G Protein-Coupled Receptor Assay for guinea pig Serotonin, 5-Hydroxytryptamine Receptor 4 (5HT4) (AID 2283294). The procedure, abridged: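 Compounds first screened in duplicate at 25 uM, actives followed up in concentration series. Binding measured as displacement of specific radioligand from guinea pig striatal membranes, 1 h, filter-based scintillation read-out versus DMSO baseline.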

The target in assay [12] is rat Serotonin, 5-Hydroxytryptamine Receptor (5HT), Non-Selective Binding, Htr1a (gene 24473) (UniProt P19327). The assay can be described thus: NVS_GPCR_r5HT_NonSelective: NovaScreen (NVS) G Protein-Coupled Receptor Assay for rat Serotonin, 5-Hydroxytryptamine Receptor (5HT), Non-Selective Binding (AID 2283295). The procedure, abridged: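 Rat cortex membrane preparation incubated 1 h with radioligand and test chemical; bound radioactivity counted after filtration. Screening began in duplicate at 25 uM with concentration-series follow-up; fitting relative to DMSO.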

Assay [13] concerns the target rat Adrenergic, Alpha 1A Receptor (Adra1A), Adra1a (gene 29412) (UniProt P43140). In words: NVS_GPCR_rAdra1A: NovaScreen (NVS) G Protein-Coupled Receptor Assay for rat Adrenergic, Alpha 1A Receptor (Adra1A) (AID 2283296). A digest of the protocol: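 Filter radiodetection after 1 h competitive binding on CEC-pretreated rat cortical membranes. Duplicate single-point screening at 25 uM; active chemicals retested across concentration series.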

Assay [14] concerns the target rat Adrenergic Receptor, Beta (Adrb), Non-selective Binding, Adrb1 (gene 24925) (UniProt P18090). In words: NVS_GPCR_rAdrb_NonSelective: NovaScreen (NVS) G Protein-Coupled Receptor Assay for rat Adrenergic Receptor, Beta (Adrb), Non-selective Binding (AID 2283298). A digest of the protocol:
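Rat cortical membranes incubated 1 h with beta-adrenergic radioligand and test chemical; bound ligand measured by filtration and scintillation counting. Screen at 25 uM duplicate, then concentration series with 50 uM maximum; loss of signal versus DMSO.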

For assay [15], the target named is rat Histamine Receptor (H3), Hrh3 (gene 85268) (UniProt Q9QYN8). The assay can be described thus: NVS_GPCR_rH3: NovaScreen (NVS) G Protein-Coupled Receptor Assay for rat Histamine Receptor (H3) (AID 2283303). A digest of the protocol:
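Filter-binding radioligand competition on rat forebrain membranes, 1 h incubation; compounds screened at 25 µM in duplicate and followed in concentration series to 50 µM, loss of bound signal vs DMSO.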

A further assay deals with Adra2b (gene 24174) (UniProt P19328). The assay can be described thus: NVS_GPCR_rmAdra2B: NovaScreen (NVS) G Protein-Coupled Receptor Assay for hybird cells Adrenergic, Alpha 2B Receptor (Adra2B) (AID 2283306). The procedure, abridged:
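Compounds screened first at 25 uM in duplicate, with actives followed up in concentration-response; specific radioligand displacement from hybrid neuroglioma/blastoma cell membrane preparations measured by filter scintillation counting after 1 h, normalized to DMSO.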

Assay [16] addresses human Vasopressin 1A Receptor (V1A), AVPR1A (gene 552) (UniProt P37288). In words: NVS_GPCR_hV1A: NovaScreen (NVS) G Protein-Coupled Receptor Assay for human Vasopressin 1A Receptor (V1A) (AID 2283284). The procedure, abridged:
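Single-concentration duplicate screen at 25 uM, with concentration-response follow-up (top 50 uM) for actives. The assay measured displacement of a radioligand from human platelet-derived receptor after 1.5 h, detected by filtration and scintillation counting.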

In assay [17] the target is human Orphanin, Opioid Related Nociceptin Receptor 1 (ORL1), OPRL1 (gene 4987) (UniProt P41146). In words: NVS_GPCR_hORL1: NovaScreen (NVS) G Protein-Coupled Receptor Assay for human Orphanin, Opioid Related Nociceptin Receptor 1 (ORL1) (AID 2283283). The procedure, abridged: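 Cell-free binding using HEK293-derived receptor protein: radioligand displacement measured by filter scintillation 1 hour after dosing. Primary testing at 25 uM in duplicate, followed by singleton concentration series up to 50 uM; DMSO served as negative control.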

Molecules are shown by their SMILES. Records with an inconclusive call do not appear. The source made the active and inactive calls. Rule for the calls: active = hit-call score of the fitted dose curve at least 0.9, where 1 is the maximum; inconclusive = response in the unintended direction; inactive = score below 0.9.

Chain of rat Adrenergic, Alpha 1, Non-selective Receptor (Adra1), Adra1a (gene 29412) (P43140 whole entry, looked up): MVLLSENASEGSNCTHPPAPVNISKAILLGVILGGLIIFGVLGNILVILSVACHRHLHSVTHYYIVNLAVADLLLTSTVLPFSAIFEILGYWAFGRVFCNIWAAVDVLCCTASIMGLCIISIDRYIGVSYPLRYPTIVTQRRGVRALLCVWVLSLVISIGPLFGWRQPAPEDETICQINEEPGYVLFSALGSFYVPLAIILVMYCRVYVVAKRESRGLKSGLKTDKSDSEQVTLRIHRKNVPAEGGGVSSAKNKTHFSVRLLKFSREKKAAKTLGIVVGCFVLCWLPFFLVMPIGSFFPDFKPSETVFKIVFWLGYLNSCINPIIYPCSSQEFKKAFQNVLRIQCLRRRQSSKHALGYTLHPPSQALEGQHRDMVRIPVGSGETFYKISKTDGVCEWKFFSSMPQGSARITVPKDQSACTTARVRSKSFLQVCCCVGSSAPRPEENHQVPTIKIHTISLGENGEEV
Chain of mouse Cholecystokinin, CCK1 Receptor (CCKA), Cckar (gene 12425) (O08786 whole entry, looked up): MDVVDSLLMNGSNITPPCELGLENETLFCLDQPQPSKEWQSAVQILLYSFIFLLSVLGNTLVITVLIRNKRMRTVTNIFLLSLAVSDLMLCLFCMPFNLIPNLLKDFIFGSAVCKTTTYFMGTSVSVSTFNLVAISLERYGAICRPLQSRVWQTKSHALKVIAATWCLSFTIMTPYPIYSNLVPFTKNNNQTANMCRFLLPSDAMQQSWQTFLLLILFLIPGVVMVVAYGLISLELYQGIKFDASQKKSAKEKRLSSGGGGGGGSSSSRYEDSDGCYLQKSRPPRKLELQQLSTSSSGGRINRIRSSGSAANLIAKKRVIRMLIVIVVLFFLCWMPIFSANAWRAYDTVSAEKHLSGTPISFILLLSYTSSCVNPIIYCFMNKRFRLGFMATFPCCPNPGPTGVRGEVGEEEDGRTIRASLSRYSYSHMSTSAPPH
Chain of rat Adrenergic Receptor, Beta (Adrb), Non-selective Binding, Adrb1 (gene 24925) (P18090 whole entry, looked up): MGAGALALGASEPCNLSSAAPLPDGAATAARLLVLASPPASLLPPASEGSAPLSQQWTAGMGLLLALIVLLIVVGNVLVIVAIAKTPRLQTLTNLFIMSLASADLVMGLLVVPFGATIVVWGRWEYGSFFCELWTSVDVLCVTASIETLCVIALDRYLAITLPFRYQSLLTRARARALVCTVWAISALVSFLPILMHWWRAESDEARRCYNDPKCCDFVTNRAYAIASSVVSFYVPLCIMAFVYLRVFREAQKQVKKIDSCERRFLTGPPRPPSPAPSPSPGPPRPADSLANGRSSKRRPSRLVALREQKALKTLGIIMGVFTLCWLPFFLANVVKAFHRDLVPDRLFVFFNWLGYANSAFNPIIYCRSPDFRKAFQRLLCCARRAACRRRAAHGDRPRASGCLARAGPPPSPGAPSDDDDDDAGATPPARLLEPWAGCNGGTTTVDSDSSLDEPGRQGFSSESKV
Chain of rat Histamine Receptor (H3), Hrh3 (gene 85268) (Q9QYN8 whole entry, looked up): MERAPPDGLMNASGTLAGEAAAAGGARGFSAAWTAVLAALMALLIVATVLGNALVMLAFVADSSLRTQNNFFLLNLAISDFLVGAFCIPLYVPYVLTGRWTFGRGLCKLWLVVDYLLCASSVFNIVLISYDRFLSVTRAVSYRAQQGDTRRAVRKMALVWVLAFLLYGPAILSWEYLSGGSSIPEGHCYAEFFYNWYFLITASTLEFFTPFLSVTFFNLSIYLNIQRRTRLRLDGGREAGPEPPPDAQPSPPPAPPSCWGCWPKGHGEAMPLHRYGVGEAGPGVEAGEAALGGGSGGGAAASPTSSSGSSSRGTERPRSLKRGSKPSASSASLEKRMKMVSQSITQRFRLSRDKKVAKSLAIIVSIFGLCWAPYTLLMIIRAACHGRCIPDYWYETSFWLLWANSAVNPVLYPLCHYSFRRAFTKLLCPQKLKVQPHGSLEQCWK
Chain of guinea pig Serotonin, 5-Hydroxytryptamine Receptor 4 (5HT4), HTR4 (gene 100135548) (O70528 whole entry, looked up): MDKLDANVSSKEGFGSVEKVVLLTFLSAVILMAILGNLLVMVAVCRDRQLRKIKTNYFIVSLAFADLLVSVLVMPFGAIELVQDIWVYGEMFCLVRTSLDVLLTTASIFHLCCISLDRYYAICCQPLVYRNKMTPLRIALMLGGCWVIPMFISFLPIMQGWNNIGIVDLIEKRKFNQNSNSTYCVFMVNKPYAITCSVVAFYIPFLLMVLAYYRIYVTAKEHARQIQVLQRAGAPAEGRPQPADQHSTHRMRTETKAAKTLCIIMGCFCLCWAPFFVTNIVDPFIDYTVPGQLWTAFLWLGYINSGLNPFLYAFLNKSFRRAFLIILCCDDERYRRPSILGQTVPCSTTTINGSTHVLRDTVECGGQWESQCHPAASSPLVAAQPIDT
Chain of human Opioid Receptor Mu (Opiate Mu), OPRM1 (gene 4988) (P35372 whole entry, looked up): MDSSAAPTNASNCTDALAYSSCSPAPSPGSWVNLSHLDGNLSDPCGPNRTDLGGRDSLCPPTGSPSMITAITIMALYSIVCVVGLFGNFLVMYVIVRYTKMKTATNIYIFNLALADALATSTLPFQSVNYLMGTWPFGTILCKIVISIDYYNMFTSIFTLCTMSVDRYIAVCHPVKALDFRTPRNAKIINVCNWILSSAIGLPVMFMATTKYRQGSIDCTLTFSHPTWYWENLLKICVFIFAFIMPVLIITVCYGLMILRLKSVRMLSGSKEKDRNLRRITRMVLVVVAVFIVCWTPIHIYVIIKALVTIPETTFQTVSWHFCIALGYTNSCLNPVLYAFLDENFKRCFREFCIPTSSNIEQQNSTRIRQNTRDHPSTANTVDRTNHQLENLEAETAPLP
Chain of human Thromboxane A2 Receptor (TXA2), TBXA2R (gene 6915) (P21731 whole entry, looked up): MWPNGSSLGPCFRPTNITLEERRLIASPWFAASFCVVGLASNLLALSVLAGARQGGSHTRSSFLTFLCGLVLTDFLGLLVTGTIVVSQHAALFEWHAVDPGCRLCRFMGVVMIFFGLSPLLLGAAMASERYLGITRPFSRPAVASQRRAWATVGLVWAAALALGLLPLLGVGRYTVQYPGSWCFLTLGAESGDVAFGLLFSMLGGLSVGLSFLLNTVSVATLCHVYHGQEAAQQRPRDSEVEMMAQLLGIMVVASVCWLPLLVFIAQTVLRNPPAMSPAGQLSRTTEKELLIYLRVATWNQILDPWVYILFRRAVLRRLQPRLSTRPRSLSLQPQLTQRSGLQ
Chain of Adra2b (gene 24174) (P19328 whole entry, looked up): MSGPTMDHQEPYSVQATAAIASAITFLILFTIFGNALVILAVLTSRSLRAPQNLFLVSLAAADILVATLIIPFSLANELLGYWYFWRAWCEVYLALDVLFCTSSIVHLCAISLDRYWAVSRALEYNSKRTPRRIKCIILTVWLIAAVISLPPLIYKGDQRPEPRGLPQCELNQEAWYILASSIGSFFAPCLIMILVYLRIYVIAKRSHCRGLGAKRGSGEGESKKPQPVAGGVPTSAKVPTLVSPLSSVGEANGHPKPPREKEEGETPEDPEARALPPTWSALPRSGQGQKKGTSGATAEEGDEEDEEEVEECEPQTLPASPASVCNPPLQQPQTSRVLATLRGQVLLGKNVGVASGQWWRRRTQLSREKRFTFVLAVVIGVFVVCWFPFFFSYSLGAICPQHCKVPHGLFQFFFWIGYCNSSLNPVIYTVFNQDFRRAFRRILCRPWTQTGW
Chain of rat Adrenergic, Alpha 1A Receptor (Adra1A), Adra1a (gene 29412) (P43140 whole entry, looked up): as the sequence (P43140 whole entry, looked up) above
Chain of rat Serotonin, 5-Hydroxytryptamine Receptor 1 (5HT1), Non-Selective Binding, Htr1a (gene 24473) (P19327 whole entry, looked up): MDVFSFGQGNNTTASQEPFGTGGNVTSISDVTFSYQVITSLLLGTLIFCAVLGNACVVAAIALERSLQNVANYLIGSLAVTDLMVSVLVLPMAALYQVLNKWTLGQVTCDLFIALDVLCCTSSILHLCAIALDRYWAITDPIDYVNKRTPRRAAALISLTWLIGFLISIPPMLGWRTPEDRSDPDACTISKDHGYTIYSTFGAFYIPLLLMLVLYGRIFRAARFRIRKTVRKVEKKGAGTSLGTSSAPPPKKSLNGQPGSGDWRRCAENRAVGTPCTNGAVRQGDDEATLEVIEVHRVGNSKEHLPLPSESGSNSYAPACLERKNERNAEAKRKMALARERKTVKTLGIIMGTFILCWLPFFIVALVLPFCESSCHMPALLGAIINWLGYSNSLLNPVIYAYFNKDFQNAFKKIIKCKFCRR
Chain of rat Serotonin, 5-Hydroxytryptamine Receptor (5HT), Non-Selective Binding, Htr1a (gene 24473) (P19327 whole entry, looked up): as above

As for `CCc1cc(SCc2sc(-c3ccc(C(F)(F)F)cc3)nc2CN2CCN(c3ccc(OC)cc3)CC2)ccc1OCC(=O)O`, the AC50 in assay [1] is 7.03 µM (active); in [3], 4.54 µM (active); in assay [4], 35.3 µM (active). Besides, the compound was classed as inactive in [2], in assay [5] and in assay [6].

With `Cn1c(=O)c2c(ncn2C)n(C)c1=O`, in [7], the outcome was inactive.

`CCOc1cccc(-n2cc(C(=O)N3CCN(c4cc(C(=O)O)c5ccccc5c4)CC3)nc2-c2ccc(C)cc2)c1`: the half-maximal activity concentration (AC50) in assay [8] is 6.65 µM (active); in assay [1], 0.00589 µM (active); in [3], 23.8 µM (active).

Take `Cc1[nH]cnc1C[C@H]1CCc2c(C)c3ccccc3n2C1=O`: the outcome in [9] and in [15] was inactive. The AC50 was 0.958 µM (active) in [10]; 0.116 µM (active) in assay [7]; 3.15 µM (active) in [2]; 6.29 µM (active) in [3]; 6.64 µM (active) in assay [11]; 4.63 µM (active) in [12]. Further, the half-maximal activity concentration (AC50) is 8.9 µM (active) in assay [13], 11.9 µM (active) in [5], 4.78 µM (active) in [14] and 3.68 µM (active) with Adra2b (gene 24174).

With `CC1=CC(=O)CC(C)(C)C1`, in [16], the AC50 was 18.5 µM (active). In addition, the compound was called inactive in assay [14].

With `CCCCCCc1ccc(O)cc1O`, the figures for the AC50 in assay [8], in assay [7] and in assay [11] were 5.72 µM (active), 16.7 µM (active) and 36.6 µM (active), respectively. Besides, the outcome in [3] was inactive.

As for `COc1ccc2sc(C(=O)Nc3nnn[nH]3)c(OC(C)C)c2c1`, the AC50 in [8] was 0.187 µM (active).

In the case of `On1ccccc1=S`, the figures for the concentration at half-maximal activity (AC50) in assay [17] and in assay [9] were 4.73 µM (active) and 16.2 µM (active), respectively. Also, the compound was classed as inactive in assay [3].

On to `Cn1c(=O)cc(Oc2ccc(F)cc2F)c2cnc(NCC(C)(C)O)nc21`, for which, in assay [1], the AC50 is 11.3 µM (active).

With `COc1ccc(-n2nc(C(F)F)cc2-c2ccc(S(C)=O)cc2)cc1` (stereo not given), the concentration at half-maximal activity (AC50) in assay [10] was 11.5 µM (active). Further, the compound was classed as inactive in the assay with Adra2b (gene 24174).

On to `Cc1c(-c2cccnc2)c2ccccc2n1CCCCC(=O)O`, for which, in assay [8], the concentration at half-maximal activity (AC50) was 5.82 µM (active).

With `CN(C)c1ccc(N=NS(=O)(=O)O)cc1`, the AC50 in assay [2] was 23.8 µM (active); in assay [15] it was 14.6 µM (active).

`CCn1nc(Cc2ccccc2)cc1C1CCN(C[C@H]2C[C@H](N(C)[C@@H](C(=O)O)C(C)C)C[C@@H]2c2cccc(F)c2)CC1`: the concentration at half-maximal activity (AC50) in assay [3] is 8.81 µM (active); in assay [11] it was 25 µM (active). In addition, the call in assay [14] was inactive.

With `Oc1ccc2c(c1)-c1ccccc1C2`, the AC50 in assay [7] is 4.27 µM (active); in assay [11], 6.87 µM (active).

For `CCOC(=O)c1ccc(C2CCC(NC[C@H](O)COc3ccc(O)c(NS(C)(=O)=O)c3)CC2)cc1` (stereo not given in full), the half-maximal activity concentration (AC50) in assay [7] was 19.5 µM (active); in assay [11], 2.57 µM (active); in assay [13] it was 11.5 µM (active); in [14], 8.67 µM (active); in assay [15] it was 23.4 µM (active); in the assay with Adra2b (gene 24174), 23.4 µM (active). For the same compound, the call in assay [3] was inactive.
